# PubChem BioAssay AID1159580 (chemical genetic matrix, 2015)
# Among all 5,500 compounds or so, about 2,000 (36%) were called active. Inconclusive results (about 18%) are left out. The list shows a part of the results. Unmarked numbers belong to inactive results. No stated cut-off is given here; in the data, active means normalized growth mostly below about 0.91 (no sharp cut-off); inconclusive means no clear call, values can overlap the other calls; inactive means mostly above about 0.92.
# Test: chemical genetic growth profiling, strain panel (AID 1159580);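 further: tested at 20 µM; growth read once vehicle control cultures reached saturation at 30 °C; 1 = growth at the plate median or of vehicle wells; lower values mean less growth of the strain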
# Conditions: S. cerevisiae deletion strains, growth OD
# [1] = locus YAL021C, strain ccr4, hits give low values
# [2] = locus YAL026C, strain drs2, hits give low values
# [3] = locus YAL030W, strain snc1, hits give low values
# [4] = locus YBL061C, strain skt5, hits give low values
# [5] = locus YBR009C, strain hhf1, hits give low values
# [6] = locus YBR023C, strain chs3, hits give low values
# [7] = locus YBR171W, strain sec66, hits give low values
# [8] = locus YBR231C, strain swc5, hits give low values
# [9] = locus YBR279W, strain paf1, hits give low values
# [10] = locus YCL011C, strain gbp2, hits give low values
# [11] = locus YCL016C, strain dcc1, hits give low values
# [12] = locus YCL061C, strain MRC1, hits give low values
# [13] = locus YCL069W, strain vba3, hits give low values
# [14] = locus YCR088W, strain abp1, hits give low values
# [15] = locus YDL005C, strain med2, hits give low values
# [16] = locus YDL040C, strain nat1, hits give low values
# [17] = locus YDR001C, strain nth1, hits give low values
# [18] = locus YDR069C, strain doa4, hits give low values
# [19] = locus YDR137W, strain rgp1, hits give low values
# [20] = locus YDR159W, strain sac3, hits give low values
# [21] = locus YDR297W, strain sur2, hits give low values
# [22] = locus YDR334W, strain swr1, hits give low values
# [23] = locus YDR335W, strain msn5, hits give low values
# [24] = locus YDR392W, strain spt3, hits give low values
# [25] = locus YEL003W, strain gim4, hits give low values
# [26] = locus YEL037C, strain rad23, hits give low values
# [27] = locus YEL061C, strain CIN8 (second series), hits give low values
# [28] = locus YER015W, strain faa2, hits give low values
# [29] = locus YER016W, strain bim1, hits give low values
# [30] = locus YER111C, strain swi4, hits give low values
# [31] = locus YER155C, strain BEM2 (second series), hits give low values
# [32] = locus YFR010W, strain ubp6, hits give low values
# [33] = locus YGL167C, strain pmr1, hits give low values
# [34] = locus YGL173C, strain kem1, hits give low values
# [35] = locus YGL227W, strain vid30, hits give low values
# [36] = locus YGL240W, strain doc1, hits give low values
# [37] = locus YGL253W, strain hxk2, hits give low values
# [38] = locus YHR013C, strain ard1, hits give low values
# [39] = locus YHR027C, strain rpn1, hits give low values
# [40] = locus YHR142W, strain chs7, hits give low values
# [41] = locus YJL092W, strain hpr5, hits give low values
# [42] = locus YJL095W, strain BCK1 (second series), hits give low values
# [43] = locus YJL115W, strain asf1, hits give low values
# [44] = locus YJL129C, strain trk1, hits give low values
# [45] = locus YJL154C, strain vps35, hits give low values
# [46] = locus YJL164C, strain tpk1, hits give low values
# [47] = locus YJL166W, strain qcr8, hits give low values
# [48] = locus YJL187C, strain SWE1, hits give low values
# [49] = locus YKL160W, strain elf1, hits give low values
# [50] = locus YKR026C, strain gcn3, hits give low values
# [51] = locus YKR091W, strain srl3, hits give low values
# [52] = locus YLL001W, strain dnm1, hits give low values
# [53] = locus YLL026W, hits give low values
# [54] = locus YLL041C, strain sdh2, hits give low values
# [55] = locus YLR027C, strain aat2, hits give low values
# [56] = locus YLR221C, strain rsa3, hits give low values
# [57] = locus YLR258W, strain gsy2, hits give low values
# [58] = locus YLR262C, strain YPT6 (second series), hits give low values
# [59] = locus YLR320W, strain mms22, hits give low values
# [60] = locus YLR342W, strain FKS1, hits give low values
# [61] = locus YLR357W, strain rsc2, hits give low values
# [62] = locus YLR370C, strain arc18, hits give low values
# [63] = locus YLR384C, strain iki3, hits give low values
# [64] = locus YML120C, strain ndi1, hits give low values
# [65] = locus YMR125W, strain sto1, hits give low values
# [66] = locus YMR129W, hits give low values
# [67] = locus YMR205C, strain PFK2, hits give low values
# [68] = locus YMR231W, strain pep5, hits give low values
# [69] = locus YNL071W, strain lat1, hits give low values
# [70] = locus YNL209W, strain ssb2, hits give low values
# [71] = locus YNL248C, strain rpa49, hits give low values
# [72] = locus YNL322C, strain KRE1 (second series), hits give low values
# [73] = locus YNR049C, strain mso1, hits give low values
# [74] = locus YOR001W, strain rrp6, hits give low values
# [75] = locus YOR070C, strain gyp1, hits give low values
# [76] = locus YOR080W, strain dia2, hits give low values
# [77] = locus YOR083W, strain WHI5, hits give low values
# [78] = locus YOR106W, strain vam3, hits give low values
# [79] = locus YOR265W, strain rbl2, hits give low values
# [80] = locus YOR270C, strain vph1, hits give low values
# [81] = locus YOR290C, strain snf2, hits give low values
# [82] = locus YPL051W, strain arl3, hits give low values
# [83] = locus YPL078C, strain atp4, hits give low values
# [84] = locus YPL106C, strain sse1, hits give low values
# [85] = locus YPL240C, strain hsp82, hits give low values
smiles,measurement,setting,value
O=c1cc(-c2ccc(O)c(O)c2)oc2ccccc12,normalized growth,[1],0.999
same,normalized growth,[2],0.964
same,normalized growth,[3],0.986
same,normalized growth,[4],0.965
same,normalized growth,[5],0.933
same,normalized growth,[6],0.961
same,normalized growth,[7],0.97
same,normalized growth,[8],0.924
same,normalized growth,[9],0.977
same,normalized growth,[10],0.956
same,normalized growth,[11],0.969
same,normalized growth,[12],0.965
same,normalized growth,[13],0.996
same,normalized growth,[14],0.997
same,normalized growth,[15],0.998
same,normalized growth,[16],0.989
same,normalized growth,[17],0.994
same,normalized growth,[18],0.893 (active)
same,normalized growth,[19],0.985
same,normalized growth,[20],0.971
same,normalized growth,"locus YDR195W, strain ref2",1.02
same,normalized growth,[21],0.971
same,normalized growth,[22],0.976
same,normalized growth,[23],0.995
same,normalized growth,[24],0.954
same,normalized growth,[25],0.946
same,normalized growth,[26],0.984
same,normalized growth,[27],0.989
same,normalized growth,[28],0.955
same,normalized growth,[29],0.991
same,normalized growth,[30],0.962
same,normalized growth,[31],0.926
same,normalized growth,[32],0.947
same,normalized growth,[33],0.98
same,normalized growth,[34],0.936
same,normalized growth,[35],0.991
same,normalized growth,[36],1.01
same,normalized growth,[37],0.963
same,normalized growth,[38],0.983
same,normalized growth,[39],0.966
same,normalized growth,[40],0.962
same,normalized growth,[41],0.983
same,normalized growth,[42],0.976
same,normalized growth,[43],0.991
same,normalized growth,[44],0.978
same,normalized growth,[45],0.996
same,normalized growth,[46],0.942
same,normalized growth,[47],0.932
same,normalized growth,[48],0.982
same,normalized growth,[49],0.974
same,normalized growth,[50],0.972
same,normalized growth,[51],1
same,normalized growth,[52],0.965
same,normalized growth,[53],0.987
same,normalized growth,[54],0.99
same,normalized growth,[55],0.943
same,normalized growth,[56],0.927
same,normalized growth,[57],0.967
same,normalized growth,[58],0.934
same,normalized growth,[59],0.943
same,normalized growth,[60],0.961
same,normalized growth,[61],0.927
same,normalized growth,[62],0.993
same,normalized growth,[63],0.981
same,normalized growth,[64],0.978
same,normalized growth,[65],0.991
same,normalized growth,[66],0.99
same,normalized growth,[67],0.982
same,normalized growth,[68],0.961
same,normalized growth,[69],0.965
same,normalized growth,[70],0.932
same,normalized growth,[71],0.986
same,normalized growth,[72],0.989
same,normalized growth,[73],0.992
same,normalized growth,[74],0.928
same,normalized growth,[75],0.956
same,normalized growth,[76],0.986
same,normalized growth,[77],0.959
same,normalized growth,[78],0.867 (active)
same,normalized growth,[79],1.01
same,normalized growth,[80],0.83
same,normalized growth,[81],0.968
same,normalized growth,[82],0.926
same,normalized growth,[83],0.985
same,normalized growth,[84],0.938
same,normalized growth,[85],0.99
O=c1cc(-c2ccc(O)cc2)oc2ccc(O)cc12,normalized growth,[1],0.99
same,normalized growth,[2],0.956
same,normalized growth,[3],0.972
same,normalized growth,[4],0.964
same,normalized growth,[5],0.936
same,normalized growth,[6],0.987
same,normalized growth,[7],0.981
same,normalized growth,[8],0.979
same,normalized growth,[9],0.978
same,normalized growth,[10],0.949
same,normalized growth,[11],0.981
same,normalized growth,[12],0.987
same,normalized growth,[13],0.98
same,normalized growth,[14],0.977
same,normalized growth,[15],0.969
same,normalized growth,[16],0.985
same,normalized growth,[17],0.97
same,normalized growth,[18],0.922
same,normalized growth,[19],0.96
same,normalized growth,[20],0.954
same,normalized growth,"locus YDR195W, strain ref2",0.943
same,normalized growth,[21],0.958
same,normalized growth,[22],0.976
same,normalized growth,[23],0.979
same,normalized growth,[24],0.935
same,normalized growth,[25],0.97
same,normalized growth,[26],0.971
same,normalized growth,[27],0.952
same,normalized growth,[28],0.997
same,normalized growth,[29],0.983
same,normalized growth,[30],0.973
same,normalized growth,[31],0.963
same,normalized growth,[32],0.938
same,normalized growth,[33],0.949
same,normalized growth,[34],0.961
same,normalized growth,[35],0.96
same,normalized growth,[36],0.964
same,normalized growth,[37],0.992
same,normalized growth,[38],0.938
same,normalized growth,[39],0.962
same,normalized growth,"locus YHR030C, strain SLT2, hits give low values",0.989
same,normalized growth,"locus YHR079C, strain IRE1, hits give low values",0.992
same,normalized growth,[40],0.976
same,normalized growth,[41],0.984
same,normalized growth,[42],0.978
same,normalized growth,"locus YJL095W, strain BCK1, hits give low values",1
same,normalized growth,[43],0.978
same,normalized growth,[44],0.942
same,normalized growth,[45],0.991
same,normalized growth,[46],0.958
same,normalized growth,[47],0.977
same,normalized growth,[48],0.973
same,normalized growth,"locus YJR066W, strain TOR1, hits give low values",0.933
same,normalized growth,[49],0.987
same,normalized growth,[50],0.963
same,normalized growth,[51],0.984
same,normalized growth,[52],0.964
same,normalized growth,[53],0.986
same,normalized growth,[54],0.995
same,normalized growth,[55],0.971
same,normalized growth,"locus YLR113W, strain HOG1, hits give low values",0.951
same,normalized growth,[56],0.988
same,normalized growth,[57],0.977
same,normalized growth,[58],0.959
same,normalized growth,[59],0.964
same,normalized growth,[60],0.97
same,normalized growth,[61],0.982
same,normalized growth,[62],0.947
same,normalized growth,[63],0.969
same,normalized growth,[64],0.956
same,normalized growth,"locus YMR058W, strain fet3, hits give low values",0.961
same,normalized growth,[65],0.947
same,normalized growth,[66],0.973
same,normalized growth,[67],0.946
same,normalized growth,[68],0.974
same,normalized growth,[69],0.984
same,normalized growth,"locus YNL183C, strain NPR1, hits give low values",0.932
same,normalized growth,[70],0.975
same,normalized growth,[71],0.988
same,normalized growth,[72],0.97
same,normalized growth,[73],0.989
same,normalized growth,[74],0.991
same,normalized growth,[75],0.988
same,normalized growth,[76],0.967
same,normalized growth,[77],0.918
same,normalized growth,[78],0.974
same,normalized growth,"locus YOR231W, strain MKK1, hits give low values",0.968
same,normalized growth,[79],0.961
same,normalized growth,[80],0.919
same,normalized growth,[81],0.943
same,normalized growth,[82],0.971
same,normalized growth,[83],0.987
same,normalized growth,[84],0.888
same,normalized growth,[85],0.981
same,normalized growth,"locus YPL256C, strain CLN2, hits give low values",0.973
